Active and inactive are the calls of the source. Unless noted, no rule for the calls is given here.
Experiments:
[1] = tested on: Wnt5a (protein binding on small-molecule microarray); assay: small molecules binding Wnt5a protein – biophysical, small-molecule microarray, 635/667 nm fluorescence, primary screen (AID 1142); conditions: 635 nm fluorescence, higher = more signal;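 also: fluorescence read at 667 nm with signal to noise per printed feature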
[2] = ATP-based viability of Huh7 replicon cells – cell-based, CellTiter-Glo luminescence, basal, 48 h, cytotoxicity control for HCV replication inhibitor project, primary screen (AID 1143); conditions: higher = more signal, called active from +8 up or from −8 down;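 also: Huh7 hepatoma cells carrying a hepatitis C replication reporter with no stimulus; test concentration not given here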
[3] = Pseudomonas biofilm growth suppression – PAO1 strain, BacTiter-Glo luminescence, LB-PBS, primary screen (AID 1144); conditions: P. aeruginosa PAO1 biofilm, 12 h, higher = more signal
[4] = basal CRE-LacZ reporter activity in PC12 – cell-based, unstimulated, primary screen (AID 1145); conditions: no forskolin, luminescence, 4.5 h, higher = more signal, called active from +8 up or from −8 down
[5] = forskolin-driven CRE-LacZ activity in PC12 – cell-based, CRE-LacZ reporter, forskolin-stimulated, primary screen (AID 1146); conditions: luminescence, 4.5 h, higher = more signal, called active from +8 up or from −8 down;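 also: PC12 cells with 6xCRE LacZ reporter stimulated by forskolin 10 µM; beta-galactosidase reporter signal reflecting CREB driven transcription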
[6] = target: Streptavidin (Streptomyces avidinii) (UniProt P22629); assay: compounds binding control protein streptavidin – biophysical, small-molecule microarray, 635/667 nm fluorescence, artefact control for SMM compound annotation, primary screen (AID 1147); conditions: higher = more signal;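 also: signal reflects streptavidin binding to arrayed compounds as a control protein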
[7] = probe aInhba binding on compound microarray – biochemical, small-molecule microarray, 635/667 nm fluorescence, primary screen (AID 1148); conditions: higher = more signal;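 also: score merges 667nm spot fluorescence with signal-to-noise for antibody binding to printed compounds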
Torsin-1A (Homo sapiens) [8] = target: Torsin-1A (Homo sapiens) (UniProt O14656); assay: TOR1A wild-type binding on microarray – cell lysate, small-molecule microarray, lysate, 635/667 nm, primary screen (AID 1149); conditions: COS7 hTOR1A-WT lysate, 635 nm fluorescence, higher = more signal
Torsin-1A (Homo sapiens) [9] = target: Torsin-1A (Homo sapiens) (UniProt O14656); assay: torsin A mutant lysate binding on microarrays – cell lysate, small-molecule microarray, COS7 lysate, 635/667 nm fluorescence, primary screen (AID 1150); conditions: COS7 hTOR1A mutant lysate, 635 nm fluorescence, higher = more signal;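 also: score pools 667 nm emission and signal to noise measuring lysate protein binding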
[10] = tested on: Sonic hedgehog protein (Shh); assay: Sonic hedgehog microarray binding compounds – biochemical, small-molecule microarray, 635/667 nm fluorescence, primary screen (AID 1151); conditions: 635 nm fluorescence, higher = more signal;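 also: Shh protein binding to compounds spotted on small-molecule microarray slides; score combines spot fluorescence intensity with signal-to-noise across triplicate slides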
[11] = optical density shifts of acrAB sulA E. coli – strain DRC41, OD650, 48 h, E. coli filamentation inducer project, primary screen (AID 1152); conditions: higher = more signal, called active from +8 up or from −8 down;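 also: E. coli MC1000 strain DRC41 lacking acrAB efflux pump and sulA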
[12] = probe aLefty1 binding on compound microarray – biochemical, small-molecule microarray, 635/667 nm fluorescence, primary screen (AID 1153); conditions: higher = more signal;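 also: score merges spot fluorescence with signal-to-noise ratio from the scanned slide images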
[13] = plasmodial surface anion channel blockers, osmotic lysis – cell-based, P. falciparum Indochina, OD700, 1 h, primary screen (AID 1154); conditions: P. falciparum Indochina infected RBC osmotic lysis, higher = more signal, called active from +8 up or from −8 down
[14] = plasmodial surface anion channel blockers, osmotic lysis – cell-based, P. falciparum Indochina, OD700, 2 h, primary screen (AID 1155);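 also: lysis reports solute entry through the parasite surface anion channel PSAC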; conditions: P. falciparum Indochina infected erythrocytes, higher = more signal, called active from +8 up or from −8 down
[15] = changes in parasitized red cell lysis, either direction – P. falciparum Indochina, OD700, 3 h, PSAC antagonist project, primary screen (AID 1156); conditions: P. falciparum-infected erythrocytes, osmotic lysis, higher = more signal, called active from +8 up or from −8 down
[16] = plasmodial surface anion channel blockers, osmotic lysis – cell-based, P. falciparum Indochina, OD700, 18 h, primary screen (AID 1157); conditions: P. falciparum Indochina infected erythrocytes, osmotic lysis OD700, 18 h; higher = more signal, called active from +8 up or from −8 down
[17] = S6 kinase pathway phospho-S6 level changes – cell-based, A549, cytoblot, luminescence, serum-stimulated, primary screen (AID 1158); conditions: 5 h, higher = more signal;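 also: serum-stimulated A549 lung adenocarcinoma cells; signal is phosphorylated S6 detected by cytoblot immunostaining with HRP secondary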
[18] = target: NADPH oxidase 2 (Homo sapiens) (UniProt P04839); assay: compounds shifting NOX2 Amplex Red fluorescence – cell-based, HEK293-NOX2, PMA-stimulated, NOX inhibitor project, primary screen (AID 1159); conditions: 45 min, higher = more signal, called active from +8 up or from −8 down; also: test concentration not given here
[19] = target: NADPH oxidase 4 (Homo sapiens) (UniProt Q9NPH5); assay: compounds shifting NOX4 Amplex Red fluorescence – cell-based, HEK293-NOX4, tetracycline-induced, NOX inhibitor project, primary screen (AID 1160); conditions: HEK293-NOX4, Amplex Red H2O2 fluorescence, 45 min; higher = more signal, called active from +8 up or from −8 down
[20] = target: NADPH oxidase 5 (Homo sapiens) (UniProt Q96PH1); assay: compounds shifting NOX5 Amplex Red fluorescence – cell-based, HEK293-NOX5, NOX inhibitor project, primary screen (AID 1161); conditions: HEK293-NOX5, ionomycin, 45 min, higher = more signal
Sequence of NADPH oxidase 5 (Homo sapiens) (Q96PH1 whole entry, looked up): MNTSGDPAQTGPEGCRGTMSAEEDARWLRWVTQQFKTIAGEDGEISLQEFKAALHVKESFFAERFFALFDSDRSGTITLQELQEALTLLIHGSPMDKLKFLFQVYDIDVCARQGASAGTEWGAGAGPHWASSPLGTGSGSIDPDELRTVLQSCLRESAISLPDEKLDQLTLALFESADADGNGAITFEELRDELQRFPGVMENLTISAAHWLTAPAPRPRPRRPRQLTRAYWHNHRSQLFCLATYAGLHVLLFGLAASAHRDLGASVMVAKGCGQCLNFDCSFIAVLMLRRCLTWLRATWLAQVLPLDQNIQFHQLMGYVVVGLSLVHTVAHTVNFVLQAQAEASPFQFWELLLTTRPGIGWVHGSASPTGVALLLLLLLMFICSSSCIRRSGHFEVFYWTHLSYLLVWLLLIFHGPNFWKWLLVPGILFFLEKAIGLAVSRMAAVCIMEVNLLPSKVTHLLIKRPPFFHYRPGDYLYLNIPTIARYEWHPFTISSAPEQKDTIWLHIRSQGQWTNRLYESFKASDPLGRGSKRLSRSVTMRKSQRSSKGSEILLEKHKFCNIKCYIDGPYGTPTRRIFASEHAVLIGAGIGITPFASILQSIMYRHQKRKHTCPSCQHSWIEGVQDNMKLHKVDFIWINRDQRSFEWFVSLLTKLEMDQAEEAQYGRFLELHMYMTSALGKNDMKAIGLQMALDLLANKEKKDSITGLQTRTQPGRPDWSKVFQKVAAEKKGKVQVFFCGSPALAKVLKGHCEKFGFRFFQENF

Sequence of Streptavidin (Streptomyces avidinii) (P22629 whole entry, looked up): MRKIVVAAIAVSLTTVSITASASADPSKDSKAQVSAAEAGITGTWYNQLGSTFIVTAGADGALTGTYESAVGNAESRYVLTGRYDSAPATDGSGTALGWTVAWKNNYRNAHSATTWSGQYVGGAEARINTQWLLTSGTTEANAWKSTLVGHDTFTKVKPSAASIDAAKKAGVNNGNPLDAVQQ
Sequence of NADPH oxidase 4 (Homo sapiens) (Q9NPH5 whole entry, looked up): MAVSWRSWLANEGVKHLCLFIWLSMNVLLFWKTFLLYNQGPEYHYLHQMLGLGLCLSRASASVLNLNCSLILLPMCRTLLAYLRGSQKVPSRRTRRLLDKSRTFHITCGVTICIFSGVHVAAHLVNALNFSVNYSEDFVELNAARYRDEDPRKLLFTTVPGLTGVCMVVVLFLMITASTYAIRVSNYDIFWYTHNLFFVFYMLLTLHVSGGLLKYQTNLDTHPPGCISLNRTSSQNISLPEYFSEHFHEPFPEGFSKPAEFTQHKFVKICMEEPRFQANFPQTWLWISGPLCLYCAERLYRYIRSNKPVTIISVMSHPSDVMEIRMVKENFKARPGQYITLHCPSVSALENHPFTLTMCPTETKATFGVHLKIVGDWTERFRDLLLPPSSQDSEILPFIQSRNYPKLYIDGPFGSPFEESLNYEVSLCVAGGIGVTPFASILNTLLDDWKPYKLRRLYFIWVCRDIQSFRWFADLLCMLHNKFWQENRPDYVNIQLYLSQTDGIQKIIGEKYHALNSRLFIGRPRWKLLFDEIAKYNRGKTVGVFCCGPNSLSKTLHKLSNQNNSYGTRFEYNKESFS
Sequence of Torsin-1A (Homo sapiens) (O14656 whole entry, looked up): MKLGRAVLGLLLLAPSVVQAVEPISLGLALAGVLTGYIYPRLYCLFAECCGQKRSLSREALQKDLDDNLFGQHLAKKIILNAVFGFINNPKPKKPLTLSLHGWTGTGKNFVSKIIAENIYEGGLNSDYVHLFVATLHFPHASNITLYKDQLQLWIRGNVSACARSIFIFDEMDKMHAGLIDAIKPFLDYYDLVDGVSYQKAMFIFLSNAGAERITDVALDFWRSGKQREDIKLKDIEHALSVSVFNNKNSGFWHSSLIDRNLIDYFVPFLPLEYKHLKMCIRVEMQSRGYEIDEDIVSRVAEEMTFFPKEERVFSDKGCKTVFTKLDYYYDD
Sequence of NADPH oxidase 2 (Homo sapiens) (P04839 whole entry, looked up): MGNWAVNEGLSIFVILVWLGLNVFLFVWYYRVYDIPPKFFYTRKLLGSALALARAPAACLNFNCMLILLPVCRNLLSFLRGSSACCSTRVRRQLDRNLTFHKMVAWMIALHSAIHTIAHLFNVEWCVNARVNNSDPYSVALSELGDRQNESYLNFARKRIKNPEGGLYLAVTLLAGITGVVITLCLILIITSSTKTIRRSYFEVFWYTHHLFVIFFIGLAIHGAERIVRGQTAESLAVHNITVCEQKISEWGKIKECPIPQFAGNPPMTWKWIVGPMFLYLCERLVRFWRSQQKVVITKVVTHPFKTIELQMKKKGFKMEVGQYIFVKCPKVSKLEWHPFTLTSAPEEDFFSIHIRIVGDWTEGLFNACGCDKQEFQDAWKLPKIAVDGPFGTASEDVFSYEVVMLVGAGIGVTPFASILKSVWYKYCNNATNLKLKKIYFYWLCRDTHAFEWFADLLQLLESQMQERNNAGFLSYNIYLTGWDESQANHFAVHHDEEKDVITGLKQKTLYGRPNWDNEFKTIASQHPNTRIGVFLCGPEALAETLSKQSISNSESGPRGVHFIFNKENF

Row | Structure (SMILES) | composite z-score [1] | z-score [2] | z-score [3] | z-score [4] | z-score [5] | composite z-score [6] | composite z-score [7] | composite z-score (Torsin-1A (Homo sapiens) [8]) | composite z-score (Torsin-1A (Homo sapiens) [9]) | composite z-score [10] | z-score [11] | composite z-score [12] | z-score [13] | z-score [14] | z-score [15] | z-score [16] | z-score [17] | z-score [18] | z-score [19] | z-score [20]
1 | Cc1ccc(S[C@]2(C(=O)NCCCN(C)C)CC(=O)N(C3Cc4ccccc4C3)[C@@H]2c2ccc(CO)cc2I)cc1 | -0.283 | -1.5 (inactive) | 0.505 (inactive) | 0.155 (inactive) | 2.5 (inactive) | 0.372 | -0.182 | -1.5 | -1.04 | -0.348 | -0.759 (inactive) | -0.0882 | 4.32 (inactive) | 0.903 (inactive) | 0.925 (inactive) | 0.352 (inactive) | -0.0249 | 0.914 (inactive) | -1.12 (inactive) | 2.56
2 | C=CCN1C(=O)[C@@]2(O[C@@H](CCn3cc([C@H](O)c4ccccc4)nn3)[C@H]([Si](C)(C)c3ccc(OC)cc3)[C@H]2C)c2cc(N3C(=O)c4cccc5cccc3c45)ccc21 | -0.654 | -3.71 (inactive) | -0.119 (inactive) | 9.39 (active) | -0.592 (inactive) | -0.253 | -0.128 | -0.488 | -0.462 | -0.339 | -0.851 (inactive) | -0.101 | 4.77 (inactive) | 1.81 (inactive) | 0.519 (inactive) | 1.31 (inactive) | 0.075 | 0.962 (inactive) | 1.57 (inactive) | 2.52
3 | COCCOC(=O)N1C(=O)[C@@]2(c3cc(C#CCC(C(=O)OC)C(=O)OC)ccc31)[C@H](C(=O)Nc1nc3ccccc3s1)[C@H]1C(=O)O[C@H](c3ccccc3)[C@H](c3ccccc3)N1[C@@H]2c1ccc(O)cc1 | 0.624 | -0.869 (inactive) | 0.446 (inactive) | -1.14 (inactive) | 0.316 (inactive) | 1.27 | 0.326 | 0.391 | 0.0756 | 1.84 | 0.0976 (inactive) | 0.786 | 1.3 (inactive) | 0.575 (inactive) | -0.0813 (inactive) | 0.751 (inactive) | -0.0525 | 1.59 (inactive) | -1.11 (inactive) | 0.755
4 | COC(=O)[C@@]1(Cc2ccccc2)[C@H]2c3cc(C(=O)N(C)C)n(CCO)c3C[C@H]2CN1C(=O)c1ccccc1 | 0.518 | 0.254 (inactive) | 0.409 (inactive) | 0.583 (inactive) | -0.609 (inactive) | 2.16 | 0.329 | -0.212 | 0.133 | -0.611 | -1.65 (inactive) | 0.188 | -0.469 (inactive) | 0.19 (inactive) | -0.0157 (inactive) | 0.57 (inactive) | -0.935 | 0.714 (inactive) | 0.111 (inactive) | -0.912
5 | Cc1ccc(S[C@]2(C(=O)NC3CC3)CC(=O)N(C(C)C)[C@@H]2c2ccc(CO)cc2I)cc1 | -0.385 | -4.82 (inactive) | -1.21 (inactive) | 0.299 (inactive) | 1.42 (inactive) | -0.677 | -0.394 | 0.778 | 0.652 | 0.677 | 0.839 (inactive) | -0.703 | 5.84 (inactive) | -0.558 (inactive) | 0.927 (inactive) | -1.31 (inactive) | 2.32 | 0.828 (inactive) | -1.91 (inactive) | -2.33
6 | COC(=O)[C@@]1(Cc2ccc(OC)cc2)[C@H]2c3cc(C(=O)N4CCCC4)n(Cc4ccc(C(F)(F)F)nc4)c3C[C@H]2CN1C(=O)c1ccccc1 | 0.426 | -2.36 (inactive) | 0.361 (inactive) | -0.372 (inactive) | 0.945 (inactive) | -0.012 | 0.225 | 0.866 | 0.52 | -0.246 | -2.07 (inactive) | -0.0647 | 6.38 (inactive) | 4.52 (inactive) | 0.746 (inactive) | 3.37 (inactive) | -0.249 | 0.101 (inactive) | 0.564 (inactive) | 0.63
7 | C=CC[C@@]1(C(=O)OC)N=C(c2ccc(OCCCO)cc2)O[C@@H]1c1ccccc1N=[N+]=[N-] | 0.938 | -3.5 (inactive) | -1.57 (inactive) | 1.79 (inactive) | -0.775 (inactive) | -0.195 | 0.286 | 0.288 | 0.672 | 2.02 | 0.0465 (inactive) | 0.398 | 30.6 (active) | 27.4 (active) | 4.11 (inactive) | 5.12 (inactive) | 0.581 | -0.471 (inactive) | 1.43 (inactive) | -0.0237
8 | CC(C)c1nc2cc(Br)ccc2c(=O)o1 | 0.432 | -0.232 (inactive) | -0.523 (inactive) | -0.348 (inactive) | -0.524 (inactive) | 0.632 | -0.0736 | 0.0358 | 0.244 | 0.116 | 0.537 (inactive) | 0.202 | 2.79 (inactive) | 0.153 (inactive) | 0.958 (inactive) | 0.303 (inactive) | -0.228 | -0.421 (inactive) | -0.0107 (inactive) | 0.118
